# Screening data deposited in PubChem by The Scripps Research Institute Molecular Screening Center.
# pPAFAH inh: pPAFAH (human) enzyme inhibition; inhibition, % at 3.39 µM; Q13093; recombinant pPAFAH, FP-rhodamine probe fluorescence polarization; 330,000 compounds, 1.5% hits;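 active = inhibition above the mean inhibition across the screen plus 3 SD, cut at about 25% in these data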;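 note: inhibitors block binding of the rhodamine activity-based probe so polarization drops; 0% = enzyme with DMSO and 100% = wells lacking pPAFAH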
# Target sequence (Q13093 whole entry, looked up): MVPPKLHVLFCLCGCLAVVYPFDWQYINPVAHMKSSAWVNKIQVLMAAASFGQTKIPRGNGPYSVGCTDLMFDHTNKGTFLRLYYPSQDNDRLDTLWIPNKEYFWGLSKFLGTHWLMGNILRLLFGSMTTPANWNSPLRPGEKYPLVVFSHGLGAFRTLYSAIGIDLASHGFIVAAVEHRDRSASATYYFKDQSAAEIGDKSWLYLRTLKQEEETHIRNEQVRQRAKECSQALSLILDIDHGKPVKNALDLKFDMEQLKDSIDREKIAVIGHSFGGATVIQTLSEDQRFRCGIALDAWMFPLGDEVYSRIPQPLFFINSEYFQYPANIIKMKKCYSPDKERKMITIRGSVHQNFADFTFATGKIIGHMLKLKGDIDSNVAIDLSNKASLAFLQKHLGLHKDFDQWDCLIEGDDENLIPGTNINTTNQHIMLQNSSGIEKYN
# PAFAH1B3 FP inh: inhibitors of human PAFAH1B3; Q15102; recombinant PAFAH1B3, FP-rhodamine probe, fluorescence polarization; inhibition, % at 3.39 µM; 340,000 compounds, 0.28% hits; AID 492972;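 active = inhibition above the screen-wide average of all tested compounds plus 3 SD, cut at about 25% in these data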;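 note: 0% = enzyme with DMSO only and 100% = wells lacking PAFAH1B3 protein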
# Fam108B counter: Fam108B inhibition, counter-screen for RBBP9 inhibitors | inhibition, % at 9.51 µM | 300,000 compounds, 0.33% hits | recombinant Fam108B, FP-Rh probe fluorescence polarization;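 active = inhibition above the screen mean inhibition plus 3 SD, computed separately per campaign, cut at about 18% in these data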;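 note: inhibitors lower polarization as less probe binds the enzyme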
# PME-1 inh: PME-1 (human) inhibition; Q9Y570; recombinant PME-1, FP-Rh probe fluorescence polarization; inhibition, % at 5.9 µM; 320,000 compounds, 0.53% hits;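 active = inhibition above the campaign mean of all compounds plus 3 SD, cut at about 26% in these data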;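 note: competitive labeling of PME-1 active site by serine hydrolase directed probe; 0% = PME-1 with DMSO and 100% = wells lacking PME-1 enzyme; inhibitors block probe labeling so polarization falls and inhibition rises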
# PAFAH1B2 inh: inhibitors of human PAFAH1B2; 340,000 compounds, 1.2% hits; inhibition, % at 3.39 µM; AID 492953; recombinant PAFAH1B2, FP-rhodamine activity probe, fluorescence polarization;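 active = inhibition above the mean of all tested compounds plus 3 SD, cut at about 24% in these data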;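 note: 0% = enzyme with DMSO and 100% = wells lacking PAFAH1B2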
# PAFAH2 inh: PAFAH2 (human) inhibition; Q99487; recombinant PAFAH2, FP-rhodamine activity probe, fluorescence polarization; 340,000 compounds, 0.99% hits; inhibition, % at 3.39 µM;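 active = inhibition above the mean over all tested compounds plus 3 SD, cut at about 30% in these data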;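 note: inhibitors block probe labeling of enzyme so polarization drops; 0% = enzyme with DMSO and 100% = wells lacking PAFAH2 protein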
# The depositor's hits bear a star; / = no result shown. Only some compounds are listed: those with a hit (about 2.9% of all), similar ones and a draw of the others.
SMILES,pPAFAH inh,PAFAH1B3 FP inh,Fam108B counter,PME-1 inh,PAFAH1B2 inh,PAFAH2 inh
CCCN(CC(=O)Nc1ccccc1OC)C(=O)c1cnc(Cl)c(Cl)c1,3.8,10.8,-0.7,2.8,0.2,3.0
COc1ccccc1C(CNC(=O)c1cccc(S(=O)(=O)Nc2ccc(C)cc2)c1)N1CCCC1 (stereo not drawn),30.7*,3.6,0.0,2.4,1.7,2.4
CCNC(=S)Nc1cc(OCC)c(NC(=O)c2ccco2)cc1OCC,4.5,12.2,1.9,3.9,5.3,-15.9
N#Cc1c(SCC(=O)Nc2ccccc2C(F)(F)F)sc2c(O)cc(=O)[nH]c12,27.3*,9.2,6.1,-5.6,5.5,6.8
COc1ccc(/C=C2\SC(=O)N(CC(=O)Nc3ccccc3O)C2=O)cc1OC,/,1.0,/,/,2.4,-8.5
COc1cc(/C=C2/C(C)=C(C#N)c3nc(N)c(C#N)c(C)c32)ccc1OCC(=O)O,23.9,/,4.7,-6.5,/,/
O=C(N[C@@H](Cc1ccccc1)C(=O)N1CCN(S(=O)(=O)c2ccc(F)cc2)CC1)c1ccco1,/,12.2,/,/,24.4*,3.3
Cc1cc(C)nc(SCC(=O)NNC(=O)c2ccccc2C)n1,-1.2,1.3,0.7,1.8,-2.6,-4.2
O=C(NNc1nc2c(F)cccc2s1)c1cc(=O)c2ccccc2o1,15.7,13.9,3.5,54.5*,8.6,0.0
C/C(=N\Nc1cccc([N+](=O)[O-])c1)c1ccccc1O,6.0,10.3,7.8,45.4*,10.0,-2.5
CN(C)/C=C1\C(=O)ON=C1c1ccccc1,-0.8,-7.4,0.6,-1.6,2.7,-3.9
COc1cccc2c1c(NC(=O)c1cc(C)on1)nn2C,4.5,-2.0,0.7,3.9,0.7,-2.0
C=CCOc1c(Cl)cc(CNc2ccc(N(C)C)cc2)cc1OC,25.4*,7.0,7.9,7.7,4.1,10.7
O=S(=O)(Nc1ccc(Cl)cc1)c1cccc2nsnc12,7.5,4.7,-3.8,-2.2,6.7,2.7
CCc1ccc(NC(=O)NNC(=O)c2cc3ccccc3cc2O)cc1,32.9*,13.4,-1.9,-1.9,8.3,-19.1
CCOc1ccc2c(c1)c(C(C)=O)c(C)n2-c1ccccc1,26.0*,2.8,-0.9,-4.8,-0.1,-7.0
COc1cc(NC(=O)c2ccc(CNc3c(N4CCOCC4)c(=O)c3=O)cc2)cc(OC)c1,-2.3,-4.0,2.7,5.6,-1.8,3.1
CC1(OC(=O)c2cccs2)C(=O)C=C2C=C(c3ccc(C#N)cc3)OC=C2C1=O (stereo not drawn),44.6*,/,5.6,6.2,/,/
COc1ccccc1/C=C/C=C1N=C(/C=C/c2ccc(Cl)cc2)OC/1=O,29.8*,-21.5,-16.6,-5.6,-16.0,-9.0
COc1ccc(S(=O)(=O)N2CCN(C(=S)NCCc3ccccc3)CC2)cc1,-3.9,3.3,-1.1,12.7,27.1*,1.4
Cc1ccc(-c2csc3ncnc(SCc4ccc(C(=O)O)cc4)c23)cc1,28.6*,/,-6.7,-9.6,/,/
Cc1cccc(N2CCN(C(=O)CCn3c(=O)[nH]c4ccsc4c3=O)CC2C)c1 (stereo not drawn),8.8,15.2,-6.7,9.1,5.1,0.7
S=c1[nH]nc(CCc2nc3ccccc3[nH]2)n1-c1ccccc1,-2.6,1.2,0.7,2.8,1.4,8.8
Cc1ccc(NC(=O)Nc2cccs2)cc1,8.6,4.5,9.2,18.2,0.4,-14.6
CC1=NN(c2ccccc2)C(=O)/C1=C/C=C/c1ccccc1,2.0,11.9,6.9,16.2,11.2,10.0
Cc1ccc(S(=O)(=O)N2CCOCC2)cc1NC(=O)COC(=O)c1cc(=O)[nH]c2ccccc12,-8.5,6.2,-1.6,-0.7,0.7,4.8
CC1CCN(CC(=O)Nc2ccc(S(=O)(=O)N3CCC(C)CC3)cc2)CC1,-0.9,8.1,-3.6,-1.0,28.6*,-4.3
CN1CCN(C(=O)c2ccc(CS(=O)Cc3ccc(Cl)cc3)o2)CC1 (stereo not drawn),5.2,0.5,4.2,0.6,-0.7,-0.4
CS(=O)(=O)Nc1ccc(C(=O)NCCc2ccccc2)cc1,-1.9,-3.6,5.2,-1.2,5.1,1.6
